Unmarked numbers belong to inactive results. Activity calls are given as the source filed them. Calls follow the shape of the full dose curve.
Biological target: Acetylcholinesterase (Homo sapiens) (UniProt P22303)
Assay: Acetylcholinesterase (AChE) small molecule antagonists: enzyme-based qHTS assay (AID 1347397); also: nearly all actives have a fitted effect of over 55% in size
Conditions: Potency: AChE enzyme activity inhibition; series mostly up to 115 µM; activity change, negative = inhibition: at the top concentration
From the text: National Center for Advancing Translational Sciences [NCATS]
Division of Preclinical Innovation [DPI]
U.S. Environmental Protection Agency [EPA]
National Institutes of Environmental Health Sciences [NIEHS]
National Toxicology Program [NTP]
U.S. Food and Drug Administration [FDA]
Acetylcholinesterase (AChE) is the primary cholinesterase in the body that hydrolyzes a key neurotransmitter, acetylcholine. Inhibition of AChE activity can lead to neurotoxicity. The known inhibitors include organophosphorous pesticides (OP), chemical warfare agents, drugs, and various phytochemicals.
An enzyme-based assay with the recombinant human AChE and Amplite Colormetric acetylcholinesterase assay kit (AAT Bioquest, Sunnyvale, CA) was used to evaluate the chemicals in the Tox21 10K library that inhibit AChE activity. The assay uses 5, 5-dithiobis-(2-nitrobenzoic acid) (DTNB) to quantify the thiocholine produced from the hydrolysis of acetylthiocholine by AChE.
Tox21 Assay Protocol Summary:
For the enzyme-based AChE assay, recombinant human AChE (50 mU/mL) in 4 uL/well was dispensed into black, clear-bottom 1536-well plates using a Multidrop Combi dispenser (Thermo Scientific, MA). Then, 23 nL of compound or DMSO (vehicle control) was transferred into the assay plates by a Pintool Station (Wako Automation, CA). The plates were incubated for 30 min at room temperature, followed by the addition of 4 uL of colorimetric detection cocktail solution (DTNB, acetylthiocholine) into each well using a Flying Reagent Dispenser (Beckman Coulter, CA) and then 10 min incubation at room temperature.
% is scaled to controls: 0 for no effect and ±100 for the full control effect; potency is read from the fitted curve at half-maximal effect.

Sequence of Acetylcholinesterase (Homo sapiens) (P22303 whole entry, looked up): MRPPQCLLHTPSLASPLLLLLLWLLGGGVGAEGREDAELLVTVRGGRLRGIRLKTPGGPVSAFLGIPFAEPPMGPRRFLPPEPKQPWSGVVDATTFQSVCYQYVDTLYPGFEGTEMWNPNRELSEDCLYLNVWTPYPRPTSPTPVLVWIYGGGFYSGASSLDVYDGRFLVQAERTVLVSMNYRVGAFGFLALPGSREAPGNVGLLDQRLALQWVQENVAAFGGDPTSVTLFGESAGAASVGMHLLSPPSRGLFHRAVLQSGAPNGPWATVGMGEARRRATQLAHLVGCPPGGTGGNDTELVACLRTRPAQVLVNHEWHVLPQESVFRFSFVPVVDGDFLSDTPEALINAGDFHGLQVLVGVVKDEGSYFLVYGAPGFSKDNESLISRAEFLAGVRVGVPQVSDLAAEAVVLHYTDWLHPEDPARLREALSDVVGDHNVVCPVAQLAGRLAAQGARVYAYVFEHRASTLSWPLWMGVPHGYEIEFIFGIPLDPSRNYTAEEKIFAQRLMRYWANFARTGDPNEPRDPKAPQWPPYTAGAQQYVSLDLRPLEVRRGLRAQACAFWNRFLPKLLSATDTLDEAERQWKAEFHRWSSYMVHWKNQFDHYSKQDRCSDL

| SMILES | Potency | activity change, negative = inhibition |
| --- | --- | --- |
| CCCCCCCCCCCCCC[P+](CCCCCC)(CCCCCC)CCCCCC (tested in a mixture with another compound) | 20 µM (active) | – |
| Brc1c(Br)c(Br)c(Oc2c(Br)c(Br)c(Br)c(Br)c2Br)c(Br)c1Br | – | -1.63% [at 23.6 µM] |
| Cc1cccc(OP(=O)(Oc2cccc(C)c2)Oc2cccc(C)c2)c1 | – | -4.6% |
| CN(C)C1CSSSC1 | – | -2.93% |
| CCCCN(CCCC)C(=S)[S-].CCCCN(CCCC)C(=S)[S-].[Zn+2] | – | -8.91% |
| Cn1cc(C2=C(c3cn(C4CCN(Cc5ccccn5)CC4)c4ccccc34)C(=O)NC2=O)c2ccccc21 | – | 0.415% [at 53 µM] |
| CC(C)CBr | – | 0.0319% |
| CC(C)(O)c1cnn2c(-c3ccc(F)c(-c4c(F)cccc4C#N)c3)cnc2n1 | – | -18.5% |
| Oc1ccc(I)cc1 | – | -0.0028% |
| CCc1ccccc1C | – | 0.273% |
| C=COCCCl | – | 0.546% |
| Clc1ccc(-c2ccccc2)cc1 | – | -0.13% |
| OC(c1ccc(Cl)cc1)(c1ccc(Cl)cc1)C(Cl)(Cl)Cl | – | 0.723% |
| C=CC(=O)OCC(COC(=O)C=C)(COC(=O)C=C)COC(=O)C=C | – | -0.345% |
| Oc1ccc(C2(c3ccc(O)cc3)CCCCC2)cc1 | – | -16.7% |
| Cc1ccc(OP(=O)(Oc2ccccc2)Oc2ccccc2)cc1 | 20.3 µM (active) | – |
| O=[N+]([O-])c1ccc2ccc3cccc4ccc1c2c34 | – | -5.31% |
| Oc1cc(Cl)c(Cl)c(Cl)c1 | – | -3% |
| CCS(=O)(=O)c1cccnc1S(=O)(=O)NC(=O)Nc1nc(OC)cc(OC)n1 | – | 0.168% |
| OC(Cc1ccccc1Cl)(Cn1cncn1)C1(Cl)CC1 (stereo not given) | – | 0.954% |

| SMILES | Potency | activity change, negative = inhibition |
| --- | --- | --- |
| Oc1ccc2ccc3cccc4ccc1c2c34 | – | -21.3% |
| Cc1cc(Cl)ccc1O[C@H](C)C(=O)O | – | 0.599% |
| BrC(Br)C(Br)(Br)Br | – | -0.0105% |
| COP(=S)(OC)Oc1cc(Cl)c(Br)cc1Cl | – | -0.325% |
| Nc1c(Oc2ccccc2)cc(O)c2c1C(=O)c1ccccc1C2=O | – | 1.09% [at 53 µM] |
| CC(=[OH+])/C=C(/C)[O-].CC(=[OH+])/C=C(\C)[O-].CC(=[OH+])/C=C(\C)[O-].[Fe] | – | -0.409% |
| CC(=O)OC1(c2ccccc2)CCN(CCc2ccccc2)CC1 | – | 0.337% |
| Fc1cccc(Cl)c1CCl | – | 2.41% |
| CCOCn1c(-c2ccc(Cl)cc2)c(C#N)c(Br)c1C(F)(F)F | – | -12.3% |
| N#CCCSCCC#N | – | -0.273% |
| O=C(O)COc1nc(Cl)c(Cl)cc1Cl | – | 1.77% |
| c1ccc(Nc2ccc3ccccc3c2)cc1 | inactive | – |
| O=C1c2ccccc2C(=O)C1C(=O)C(c1ccccc1)c1ccc(Cl)cc1 (stereo not given) | – | 0.401% |
| COCC(=O)N(c1c(C)cccc1C)[C@H](C)C(=O)OC | – | 1.49% |
| CCc1cc(C)cc(CC)c1-c1c(OC(=O)C(C)(C)C)n2n(c1=O)CCOCC2 | – | 0.273% |
| CCOP(=S)(OCC)OC(Cl)C(Cl)(Cl)Cl (stereo not given) | 79.6 µM (active) | – |
| C[C@@H]1O[C@@H](O[C@H]2C[C@@H](O)[C@]3(CO)[C@H]4[C@H](O)C[C@]5(C)[C@@H](C6=CC(=O)OC6)CC[C@]5(O)[C@@H]4CC[C@]3(O)C2)[C@H](O)[C@H](O)[C@H]1O | inactive | – |
| C=CCC1=C(C)C(OC(=O)C2C(C=C(C)C)C2(C)C)CC1=O (stereo not given) | – | -6.97% |
| Nc1ccc(Cl)cc1C(=O)c1ccccc1 | – | 0.272% |
| c1ccc2c(c1)OCC(C1=NCCN1)O2 (stereo not given) | – | 3.11% [at 53 µM] |
